Drawing on PubChem BioAssay (NCI), this text covers growth for eight compounds.

Assay in all cases: NCI-60 one-dose screen, 48 h (100 = growth as untreated, 0 = no growth, -100 = all killed)
Holding throughout (conditions): 10 µM unless noted

Assay [1] concerns SR leukemia.
Assay [2] concerns RPMI-8226 leukemia.
For assay [3], the system named is OVCAR-8 ovarian.
Assay [4] concerns OVCAR-5 ovarian.
Assay [5] deals with OVCAR-4 ovarian.
Assay [6] relates to SK-OV-3 ovarian.
For assay [7], the system named is IGROV1 ovarian.
Assay [8] deals with OVCAR-3 ovarian.
The test system of assay [9] is HS 578T breast.
The test system of assay [10] is NCI/ADR-RES ovarian.
Assay [11] deals with T-47D breast.
Assay [12] has as its system BT-549 breast.
In assay [13] the test system is MDA-MB-435 melanoma.
Assay [14] has as its system SW-620 colon.
For assay [15], the system named is MCF7 breast.
The test system of assay [16] is HCT-116 colon.
The subject of assay [17] is HCC-2998 colon.
Assay [18] has as its system KM12 colon.
In assay [19] the test system is MDA-MB-468 breast.

SMILES strings stand for the structures. This is part of a sample that, as a whole, favours compounds with a hit. Of some 83,000 tested, about 20% had one in any assay.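 Assay: single dose, 48 h. Readout: percent growth (0 = no net growth; negative = cell death). Active: <10.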 Unmarked numbers belong to inactive results. Calls of active or inactive are those of the source.

As to `COC1=C[C@]23CCC(=O)N2CCc2cc4c(cc2[C@@H]3[C@@H]1OC(=O)[C@H](C)O)OCO4`, the growth in [1] was -11.9% (active); in assay [2], -17.9% (active); in assay [3], 29.1%; in assay [4], 46.4%; in assay [5], 13.1%; in [6], 23.5%. The growth is 20% in assay [7]; -2.32% (active) in assay [8]; 53.9% in [9]; 74.6% in assay [10]; 42.4% in [11]; 2.51% (active) in assay [12]. The growth in assay [13] is 34.6%; in assay [14] it was 13.6%; in assay [15] it was -5.57% (active); in assay [16] it was 1.88% (active); in [17] it was -29.9% (active); in assay [18] it was 18.9%. Moreover, the growth in assay [19] is -17% (active).
In the case of `C=C1CC[C@@H]2[C@]3(C)COC(c4ccccc4)O[C@@H]3CC[C@@]2(C)[C@@H]1C/C=C1/C(=O)OCC1OC(C)=O` (some centres not stated), the growth in assay [1] was -32.8% (active); in assay [2], -42.4% (active); in [3], -64.9% (active); in [4] it was -78.5% (active); in assay [5], 0.176% (active); in [6] it was 93.7%. The growth was -51.3% (active) in assay [7]; -88.2% (active) in [8]; 61.5% in assay [9]; -73.1% (active) in assay [10]; -45.1% (active) in [11]; -93.5% (active) in assay [12]. Also, the growth is -29.3% (active) in assay [13]; -49.1% (active) in assay [14]; -56.7% (active) in assay [15]; -94.7% (active) in assay [16]; -76.2% (active) in assay [17]; -9.91% (active) in assay [18]. For the same compound, in [19], the growth was -89.8% (active).
In the case of `O=C(COc1ccc(NC(=O)Nc2ccc(Cl)c(Cl)c2)cc1)N=Nc1c(O)[nH]c2ccccc12`, the growth in assay [1] was 2.4% (active); in [2] it was 2.89% (active); in assay [3], -43.2% (active); in assay [4], -8.84% (active); in [5] it was -5.31% (active); in [6], -49.9% (active). For the same compound, the growth in assay [7] was -49% (active); in assay [8], -78.1% (active); in assay [9], -9.24% (active); in [10] it was 80.8%; in assay [11] it was 11.6%; in [12], -38.4% (active). In addition, the growth in assay [13] was -63.8% (active); in assay [14], -62% (active); in [15] it was -6.27% (active); in assay [16], -1.24% (active); in assay [17], -49.3% (active); in assay [18], -38.3% (active). In addition, the growth in assay [19] is -47.7% (active).
Turning to `CN(C)CCn1c2ccccc2c2nc3ccc([N+](=O)[O-])cc3nc21`, the growth was 13% in [1]; 20.3% in [2]; -15.6% (active) in assay [3]; -0.168% (active) in [4]; 16.6% in assay [5]; 8.18% (active) in [6]. In addition, the growth is 4.78% (active) in assay [7]; 7.62% (active) in assay [8]; 10.1% in assay [9]; 8.38% (active) in assay [10]; 14.3% in [11]; 12.5% in assay [12]. Moreover, the growth in assay [13] is 22.3%; in assay [14], 12.2%; in assay [15] it was 12.4%; in assay [16] it was 0.47% (active); in assay [17] it was 2.82% (active); in assay [18] it was 1.62% (active). Moreover, the growth in assay [19] is -25.5% (active).
With `CCCS(=O)(=O)N1CCCC(C(=O)Nc2nc3ccc(NC(=O)c4ccc(F)c(OC)c4F)cc3s2)C1` (configuration not stated), the growth in [1] is 16.2%; in [2], 12.4%; in [3], 26.6%; in [4], 86%; in assay [5] it was 32.3%; in [6] it was 61.1%. Further, the growth was 63.3% in assay [7]; 48.9% in assay [8]; 29.4% in [9]; 19.9% in [10]; -0.579% (active) in assay [11]; -11.9% (active) in assay [12]. Besides, the growth is 36.4% in [13]; 81.6% in assay [14]; 13.1% in assay [15]; 31.1% in assay [16]; 72.5% in assay [17]; 41.3% in assay [18]. For the same compound, the growth in assay [19] was 18.5%.
For `COc1ccc(-c2nc3cc(C)ccc3n2CC(=O)N=Nc2c(O)[nH]c3ccc(OC)cc23)cc1`, the growth in assay [1] was -21.1% (active); in [2], -14.7% (active); in assay [3] it was -68.8% (active); in [4], -48.2% (active); in assay [5], -58.1% (active); in assay [6], -17.7% (active). In addition, the growth in [7] was -17.3% (active); in assay [8] it was -71.8% (active); in [9], -23.4% (active); in assay [10] it was -56.1% (active); in assay [11] it was -60% (active); in [12], -85.4% (active). In addition, the growth in assay [13] was -67.8% (active); in assay [14], -48.2% (active); in assay [15] it was -50.3% (active); in [16], -97.4% (active); in assay [17], -67.9% (active); in assay [18] it was -79.5% (active). The growth in [19] was -77.1% (active).
For the compound `COc1cc2oc(-c3cccc(C(=O)Nc4ccc(Cl)cc4)c3)cc(=O)c2c(OCCNC(=O)[C@H](CCC(=O)OC(C)(C)C)NC(=O)OC(C)(C)C)c1OC`, the growth was 72.9% in [1]; 78.1% in assay [2]; 100% in [3]; 107% in assay [4]; 93% in [5]; 102% in [6]. The growth in assay [7] was 89.9%; in assay [8] it was 110%; in assay [9] it was 92.6%; in assay [10], 91.5%; in assay [11], 78.7%; in [12], 100%. The growth in assay [13] was 100%; in [14] it was 112%; in assay [15], 83%; in [16] it was 95.6%; in assay [17] it was 118%; in [18] it was 102%. In assay [19], the growth was 105%.
Consider `O=c1[nH]c2ccccc2cc1CSc1nccc(-c2ccc3ccccc3c2)n1`, for which the growth in assay [1] is 20.6%; in [2] it was 52.1%; in assay [3], 79.6%; in [4], 93.7%; in assay [5] it was 80.3%; in assay [6], 84.3%. For the same compound, the growth is 89.9% in assay [7]; 102% in [8]; 71% in [9]; 41.7% in assay [10]; 41.8% in [11]; 44.8% in [12]. Further, the growth is 17.3% in [13]; 51.2% in assay [14]; 47% in assay [15]; 41.7% in [16]; 83.5% in assay [17]; 69.6% in assay [18]. In assay [19], the growth was -17.2% (active).
